# An excerpt weighted towards active compounds, which were near 4.5% of everything screened.
# dFosB act – activators of delta FosB homodimer, primary screen, biochemical, fluorescence polarization, TAMRA-CDK5 oligo, single point; Protein FosB (Mus musculus), P13346; purified delta FosB; percent of positive-control signal above neutral wells; activation, % at 25 µM; 0.99% of 340,000 active; AID 493131, 2011;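 active = mean activation above about 17%, with every replicate also reaching it, limit read from the data, passing the limit was not always enough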
# NR3A LBD binder – binders of NR3A ligand-binding domain, primary screen, biophysical, differential scanning fluorimetry, uHTS | Glutamate receptor ionotropic, NMDA 3A (GRIN3A) ligand-binding domain | NR3A LBD differential scanning fluorimetry, Tm shift; 0% = protein alone, 100% = glycine-bound protein | Tm shift relative to glycine control, % at 25 µM | 2.5% of 340,000 active | AID 1259313, 2017;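 active = melting temperature shift of at least 10% of the positive control shift, at one fixed dose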
# Rpn11 inh – Rpn11 (PSMD14) deubiquitinase inhibitors, primary screen, biochemical, fluorescence polarization, uHTS | inhibition, % at 20 µM | human 26S proteasome, Ub4-pepOG fluorescence polarization; 20S core pre-blocked with epoxomicin | AID 588493, 2011 | 26S proteasome non-ATPase regulatory subunit 14 (Homo sapiens), O00487 | 0.59% of 360,000 active;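 active = inhibition at 20 µM, scaled to each plate's controls, above about 33%, limit read from the data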
# Target sequence (O00487 whole entry, looked up): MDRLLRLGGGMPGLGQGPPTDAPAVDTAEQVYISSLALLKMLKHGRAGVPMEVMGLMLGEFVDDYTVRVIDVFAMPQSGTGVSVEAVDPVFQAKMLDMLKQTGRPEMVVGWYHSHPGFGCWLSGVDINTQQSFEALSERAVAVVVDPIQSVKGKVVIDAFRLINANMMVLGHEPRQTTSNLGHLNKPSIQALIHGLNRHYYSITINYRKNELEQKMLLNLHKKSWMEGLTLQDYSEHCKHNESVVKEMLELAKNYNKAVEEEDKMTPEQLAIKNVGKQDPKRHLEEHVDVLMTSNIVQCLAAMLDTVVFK
# EBNA-1 inh – EBNA-1 DNA-binding inhibitors, primary screen, biochemical, fluorescence polarization. inhibition, % at 14.8 µM. 0.34% of 300,000 active. AID 1950, 2009; in the data active = inhibition above about 28%
# ZTA DNA inh – counter-screen for EBNA-1 inhibitors: inhibitors of Epstein-Barr virus ZTA; ZTA-DNA binding, fluorescence polarization; inhibition, % at 11 µM; 0.15% of 320,000 active; in the data active = inhibition above about 33%
# Target sequence (P03206 whole entry, looked up): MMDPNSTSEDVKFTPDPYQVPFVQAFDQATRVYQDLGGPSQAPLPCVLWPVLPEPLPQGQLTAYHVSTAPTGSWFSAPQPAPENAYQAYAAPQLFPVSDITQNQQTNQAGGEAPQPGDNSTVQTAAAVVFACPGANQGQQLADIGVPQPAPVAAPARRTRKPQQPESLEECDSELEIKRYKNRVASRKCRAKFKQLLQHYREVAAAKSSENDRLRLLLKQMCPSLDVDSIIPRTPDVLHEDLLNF
# TPT1 inhibitor – Candida albicans TPT1 enzyme inhibitors, primary screen, biochemical, fluorescence polarization; tRNA 2'-phosphotransferase TPT1 (Candida albicans SC5314); recombinant caTPT1, FP RNA substrate dephosphorylation; inhibition, % at 5 µM; 0.81% of 300,000 active; AID 1962, 2009;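 active = inhibition above the mean of all tested compounds plus 3 SD, set per screening campaign, cut at about 24% in these data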;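 note: plate controls were DMSO alone for no effect and ferristatin control at 100 nM for full effect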
# Rpn11 inh conf – Rpn11 (PSMD14) deubiquitinase inhibitors, confirmation, biochemical, fluorescence polarization, single concentration; shares compounds with Rpn11 inh; purified human 26S proteasome, Ub4-pepOG fluorescence polarization; proteasome pretreated with epoxomicin; inhibition, % at 20 µM; 29% of 1,900 active; AID 602318, 2012
# MMP-2 inh – MMP-2 enzyme inhibition, confirmation, counter-screen for RPN11 inhibitor project, biochemical, fluorescence, single concentration | shares compounds with Rpn11 inh | recombinant MMP-2, FRET peptide cleavage fluorescence | AID 602330, 2012 | 4% of 1,900 active | inhibition, % at 20 µM;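 note: human MMP-2 activated beforehand with APMA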
# Thrombin FP – bovine thrombin protease inhibition, confirmation, counter-screen for Rpn11 inhibitor project, biochemical, fluorescence polarization, single concentration; shares compounds with Rpn11 inh; bovine thrombin cleavage of Ub4-pepOG; inhibition, % at 20 µM; 13% of 1,900 active;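 active = mean inhibition at least 40% at 20 µM, or signal 3 deviations below plate average, so some actives read negative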;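 note: plate controls were thrombin with DMSO for no effect and buffer wells lacking thrombin for full effect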
# An asterisk follows results filed as active; ? = inconclusive; . = no result shown; + = active, no number. Cut-off read from the data, not from the text of the source, unless noted: active = inhibition above about 40%; inactive = the rest.
SMILES,dFosB act,NR3A LBD binder,Rpn11 inh,EBNA-1 inh,ZTA DNA inh,TPT1 inhibitor,Rpn11 inh conf,MMP-2 inh,Thrombin FP
CCOc1nc(N=C(N)N)nc2c(C)cccc12,1,-2,84*,-7,-4,-1,24,-78,-2
CSc1nc(C)c(C(=O)C[n+]2ccccc2)cc1C#N,-3,0,-1,-4,-9,-1,.,.,.
Cn1cnnc1SCC(=O)Nc1sc2c(c1C(N)=O)CCC2,-9,-5,41*,3,10,24,40,24,12
CCCn1c(NC(=O)C2COc3ccccc3O2)nc2ccccc21 (stereo unspecified),4,2,104*,0,-33,-6,5,-2,7
COCc1c(Br)c(C)nc2sc3c(=O)[nH]nnc3c12,-6,6,1,-6,6,1,.,.,.
CC(C)c1ccccc1NC(=S)NN(Cc1ccccc1)c1ccccc1,-3,2,8,-7,2,-5,.,.,.
O=C1CS(=O)(=O)N(Cc2ccccc2F)c2ccc(Br)cc21,-13,-13,50*,.,.,.,-15,-32,-14
Cc1nnc(-c2cccc(Br)c2)c2cn(-c3ccccc3Cl)nc12,-17,2,76*,3,-1,-1,26,-8,26
N/C(=N/OC(=O)c1cccc([N+](=O)[O-])c1)c1cccc([N+](=O)[O-])c1,15,0,-10,-5,-5,-1,.,.,.
O=C1/C(=C/c2ccco2)Cc2ccccc21,2,-2,1,-3,-11,-3,.,.,.
COc1ccc(C2CC(c3ccccc3)=NN2C(=O)COC(=O)c2ccc(Cl)nc2)cc1 (stereo unspecified),-6,0,42*,-4,-5,-1,8,-33,-34
COc1cc(N(C)C)ccc1C=c1c2ccccc2n2c1cc(-c1ccccc1)[n+]2C,234*,-25,115*,.,.,.,98*,-84,82*
CCOC(=O)c1oc2ccc(/C=N/O)c(Cl)c2c1C,-6,-4,-3,2,1,-2,.,.,.
CC(=O)NC1=NC(=O)/C(=C/c2cc(C)n(-c3cccc(C(=O)O)c3)c2C)S1,-16,-1,136*,.,.,.,+,40*,136*
Cc1ccc(NC(=O)CN2C(=O)N/C(=C/c3cc(C)n(-c4cccc(C(=O)O)c4)c3C)C2=O)cc1,-20,0,-5,.,.,.,.,.,.
COc1ccc(C(=O)Nc2ccncc2)cc1S(=O)(=O)N1CCOCC1,-7,-1,7,.,3,.,.,.,.
COc1ccc(Cl)cc1C(=O)Nc1ccc(OCC(=O)N2CCOCC2)cc1,-12,0,-13,.,.,.,.,.,.
O=C(O)COCC(=O)N1CCN(C2c3ccccc3-c3ccccc32)CC1,-3,-1,-10,2,-1,5,.,.,.
CC(C)S(=O)(=O)C1=NSC2=NC(=O)/C(=C\c3ccc(-c4cccc(C(=O)O)c4)o3)C(=N)N21,-6,-2,69*,.,.,.,30,0,21
COc1cccc(C2c3c(C)nn(-c4ccc([N+](=O)[O-])cc4)c3N=C3C(=O)Nc4ccccc4N32)c1 (stereo unspecified),1,2,46*,-12,9,0,5,3,13
COc1ccc(CNC(=O)c2ccc(N3CCOCC3)c([N+](=O)[O-])c2)cc1,-11,2,2,6,-10,1,.,.,.
Cc1cc(C2CC(=O)Nc3ccccc3S2)c(C)s1 (stereo unspecified),2,-2,0,-11,-9,0,.,.,.
COC(=O)CNC(=O)C1CCN(S(=O)(=O)c2cccc3nsnc23)CC1,3,0,-3,-5,-9,-2,.,.,.
C=CCCC(=O)N1C[C@H]2CON(C)[C@H]2C[C@H]1c1ccc(N2CCCCC2)cc1,.,.,51*,.,.,.,56*,10,45*
CN(CC(=O)Nc1ccc(F)cc1)C(=O)CSc1ncccn1,-7,-1,-2,13,5,0,.,.,.
SMILES,dFosB act,NR3A LBD binder,Rpn11 inh,EBNA-1 inh,ZTA DNA inh,TPT1 inhibitor,Rpn11 inh conf,MMP-2 inh,Thrombin FP
O=C1c2cccnc2C(=O)N1Cc1ccc(S(=O)(=O)N2CCOc3ccc(Cl)cc32)cc1,1,-7,-2,-13,10,4,.,.,.
O=C(NN=C1C2CC3CC1CC(Cl)(C3)C2)c1ccccn1,-1,-1,-3,3,-15,1,.,.,.
NC(N)=NCCCS(=O)(=O)Nc1ccc(Nc2c3ccccc3nc3cc([N+](=O)[O-])ccc23)cc1,4,4,73*,.,.,.,-13,-35,48*
COc1cc(NC(=O)c2cc3c(Cl)nc4ccccc4c3s2)cc(OC)c1OC,14,-3,-6,1,14,1,.,.,.
COc1ccc(Cc2c(C(C)(C)C)nc3ccc(Cl)cn23)c(C)c1,.,.,56*,.,.,.,44*,-16,24
Cc1ccc(-c2csc(NC(=O)c3cccc(S(=O)(=O)N4CCN(C)CC4)c3)n2)cc1,?,-3,1,0,9,-1,.,.,.
COc1cc(NS(=O)(=O)c2ccc(NC(=S)NC(=O)/C=C/c3ccco3)cc2)ncn1,-15,-2,42*,.,.,.,78*,24,47*
Cc1cc(N2CCN(c3ccc([N+](=O)[O-])c4cccnc34)CC2)c2ccccc2n1,-11,-2,45*,10,-16,4,48*,-64,-18
C=CCn1c(N)c(C(=O)NCC2CCCO2)c2nc3ccccc3nc21 (stereo unspecified),-11,-1,43*,-5,5,3,-7,-36,-22
O=C(Nc1nc2ccsc2c(=O)s1)c1ccc(F)cc1,.,5,43*,14,1,-1,35,-32,-16
O=C(N/N=C/c1ccco1)c1cc([N+](=O)[O-])cc([N+](=O)[O-])c1,9,-5,0,-8,-4,-1,.,.,.
